Some of the results follow. The true hit rate is not given.
Target: furin, P09958
Assay: furin cleavage Z-score vs untreated control; higher = more cleavage, active = 3.5 or more, inactive = 1 or less, 8 variable residues between constant flanks
Outline: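 Magnetic beads held 8-mer peptides by the N-terminus, each fused to a cDNA oligonucleotide, and purified furin was added for 7.5, 15 or 30 min. Released DNA was sequenced after PCR adapter tagging. The cleavage Z-score is the log count relative to furin-free reactions, lowess-adjusted and divided by median absolute deviation.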
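Further: purified furin at 1:10 enzyme:substrate in 50 mM HEPES pH 7.5.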

furin, P09958, sequence (P09958 whole entry): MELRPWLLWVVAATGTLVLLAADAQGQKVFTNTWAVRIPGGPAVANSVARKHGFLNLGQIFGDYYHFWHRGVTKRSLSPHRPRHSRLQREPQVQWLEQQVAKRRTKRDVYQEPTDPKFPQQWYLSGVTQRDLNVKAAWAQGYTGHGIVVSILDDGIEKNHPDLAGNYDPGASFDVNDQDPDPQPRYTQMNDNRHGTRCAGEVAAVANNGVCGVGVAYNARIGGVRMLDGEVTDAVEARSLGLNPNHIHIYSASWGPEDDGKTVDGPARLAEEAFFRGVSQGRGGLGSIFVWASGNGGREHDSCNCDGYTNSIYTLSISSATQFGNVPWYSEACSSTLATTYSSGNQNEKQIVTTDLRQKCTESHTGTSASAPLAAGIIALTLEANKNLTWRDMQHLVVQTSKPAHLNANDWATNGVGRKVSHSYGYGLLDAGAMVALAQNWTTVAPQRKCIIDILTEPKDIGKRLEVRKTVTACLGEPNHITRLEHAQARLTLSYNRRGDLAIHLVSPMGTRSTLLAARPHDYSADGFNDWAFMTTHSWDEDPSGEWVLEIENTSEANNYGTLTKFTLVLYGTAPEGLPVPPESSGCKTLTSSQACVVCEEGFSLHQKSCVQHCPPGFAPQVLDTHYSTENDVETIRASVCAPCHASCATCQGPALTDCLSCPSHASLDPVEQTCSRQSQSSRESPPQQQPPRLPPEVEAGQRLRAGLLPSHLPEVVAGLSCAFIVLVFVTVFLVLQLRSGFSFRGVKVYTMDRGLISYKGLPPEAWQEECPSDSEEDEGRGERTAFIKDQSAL

| Sequence | furin cleavage Z-score (7.5 min) | furin cleavage Z-score (15 min) | furin cleavage Z-score (30 min) |
| --- | --- | --- | --- |
| CARQKKLAEKAGNASASA [FS-2585] | 0.116 (inactive) | -2.1 (inactive) | 0.509 (inactive) |
| CAKCDELAAKAGNASASA [HC860] | 1.37 | 1.03 | -0.237 (inactive) |
| CAPEKRAKRGAGNASASA [FS-1044] | 10.2 (active) | 9.94 (active) | 7.39 (active) |
| CASVSREDRGAGNASASA [FS-1491] | -0.464 (inactive) | -0.739 (inactive) | -0.69 (inactive) |
| CAGHQREKRGAGNASASA [FS-428] | 11.3 (active) | 13.2 (active) | 10.6 (active) |
| CAPEKRSVFAAGNASASA [FS-2874] | -0.508 (inactive) | -0.764 (inactive) | -1.36 (inactive) |
| CAEPPEAKRGAGNASASA [FS-1117] | 0.349 (inactive) | -1.82 (inactive) | -0.871 (inactive) |
| CAKVKREAEKAGNASASA [FS-1674] | 5.11 (active) | 4.39 (active) | 5.05 (active) |
| CAKVKREKRGAGNASASA [FS-454] | 11.2 (active) | 10.5 (active) | 9.94 (active) |
| CAPKPCGIVPAGNASASA [HC406] | 0.0213 (inactive) | 0.68 (inactive) | 1.33 |
| CAESKRLVDTAGNASASA [FS-1880] | -0.698 (inactive) | 0.318 (inactive) | 0.434 (inactive) |
| CAEVVTSTTVAGNASASA [HC2238] | -0.88 (inactive) | -1.41 (inactive) | 0.307 (inactive) |

From the supplement of paper PMC3545927
